Holding throughout (assay): NCI-60 one-dose screen, 48 h (100 = growth as untreated, 0 = no growth, -100 = all killed)
Details in all cases: 10 µM unless noted

Assay [1] concerns SK-MEL-2 melanoma.
Assay [2] deals with EKVX NSCLC.
Assay [3] concerns SN12C renal.
Assay [4] deals with UO-31 renal.
Assay [5] has as its system TK-10 renal.
For assay [6], the system named is ACHN renal.
The subject of assay [7] is CAKI-1 renal.
Assay [8] has as its system A498 renal.
Assay [9] has as its system CCRF-CEM leukemia.
Assay [10] deals with MOLT-4 leukemia.

The values that follow come from PubChem BioAssay (NCI).

Molecules are shown by their SMILES. The panel holds about 83,000 compounds, 20% with a hit somewhere; the sample as a whole holds those more often.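 Activity criterion: percent growth below 10, measured after cells in 96-well plates were exposed to a single compound concentration for 48 hours.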 Unmarked numbers belong to inactive results. The source made the active and inactive calls.

For `Oc1ccc(CCC2CCCC(CCc3ccc(OCCF)cc3)N2)cc1` (stereo not given), the growth in assay [1] was 104%; in assay [2], 105%; in assay [3], 89.6%; in assay [4], 72%; in [5], 96.7%; in assay [6], 99.8%. For the same molecule, the growth was 89.2% in assay [7], 96.9% in assay [8], 88.3% in assay [9] and 76.2% in assay [10].
For the molecule `Cc1ccccc1-c1nc(C(Cl)Cl)nc2cc(-c3ccccc3)nn12`, the growth in assay [1] is 101%; in assay [2] it was 57.8%; in assay [3] it was 81.4%; in [4] it was 57.2%; in assay [5], 65.1%; in assay [6] it was 41.1%. Also, the growth in [7] was 44.8%; in assay [8] it was 85.4%; in assay [9], 102%; in assay [10], 83.9%.
For `C#CCN=C[C@]12CC[C@@H](C(=C)C)[C@@H]1[C@H]1CC[C@@H]3[C@@]4(C)CCC(=O)C(C)(C)[C@@H]4CC[C@@]3(C)[C@]1(C)CC2`, the growth in assay [1] was 91.7%; in assay [2] it was 68.3%; in assay [3], 55.1%; in [4], -78.2% (active); in assay [5], 104%; in [6] it was 75.7%. In addition, the growth was 45% in assay [7], 91.9% in [8], 61.3% in [9] and 42.6% in assay [10].
Consider `N#CCCCCCn1c2ccccc2c2c3[nH]c(=O)[nH]c(=O)c3c3c4ccccc4n(CCCCCC#N)c3c21`, for which the growth in assay [1] is 78.5%; in [2], 80.7%; in [3], 26.2%; in [4], 61.1%; in assay [5] it was 65.6%; in [6], 54%. Also, the growth was 93.2% in assay [7], 54.5% in assay [8], 74.5% in [9] and 69.5% in assay [10].
`c1cc(N2CCCC2)c2nc(-c3[nH]ncc3Nc3ncnc4[nH]ccc34)[nH]c2c1`: the growth was -42.1% (active) in assay [1]; -31% (active) in assay [2]; -13.7% (active) in assay [3]; -20.3% (active) in assay [4]; -26.4% (active) in assay [5]; -14.6% (active) in [6]. Besides, the growth was -33.2% (active) in assay [7], -79.5% (active) in assay [8], 1.97% (active) in assay [9] and 1.93% (active) in [10].
For the molecule `Cc1ccncc1C(=O)O`, the growth is 121% in [1]; 97.5% in assay [2]; 94.6% in assay [3]; 88.7% in [4]; 123% in assay [5]; 97.2% in assay [6]. Also, the growth in assay [7] was 95.9%; in [8], 89%; in assay [9], 140%; in assay [10] it was 122%.
As to `COC(=O)[C@]12CC[C@@H](C(C)=O)[C@@H]1[C@H]1CC[C@@H]3[C@@]4(C)C/C(=C/c5cccnc5)C(=O)C(C)(C)[C@@H]4CC[C@@]3(C)[C@]1(C)CC2`, the growth in assay [1] is 68.1%; in [2] it was 85.8%; in assay [3], 57.7%; in assay [4], 56.6%; in assay [5], 133%; in [6], 32.5%. For the same molecule, the growth is 51% in assay [7], 80.6% in assay [8], 7.57% (active) in [9] and 5.47% (active) in [10].
Turning to `Cn1c2ccccc2c2c3c(c4c5cccnc5[nH]c4c21)C(=O)N(O)C3=O`, the growth in assay [1] is 97.5%; in [2], 85.9%; in [3] it was 22.6%; in assay [4], 31%; in assay [5] it was 97.4%; in [6] it was 17.8%. Moreover, the growth in assay [7] was 24%; in assay [8], 109%; in assay [9] it was 13.2%; in [10], 0.301% (active).
Regarding `Cc1ccc(-c2nn(Cc3cn(-c4cc(C)nc5ccccc45)nn3)c3ncnc(N)c23)cc1`, the growth was 76.2% in assay [1]; 57.3% in assay [2]; 31.1% in [3]; 17.6% in assay [4]; 31.8% in assay [5]; 31.9% in [6]. The growth in assay [7] was 20.8%; in [8], -2.48% (active); in assay [9] it was 63.1%; in [10] it was 49.9%.
Turning to `NC1=NN(c2ccccc2)C(=O)/C1=C/c1ccc(Cl)cc1`, the growth in assay [1] was 96.2%; in assay [2], 96%; in [3] it was 94.6%; in [4], 78.3%; in [5], 91.2%; in [6], 93.9%. In addition, the growth in assay [7] was 97%; in assay [8], 99.7%; in assay [9] it was 101%; in [10], 102%.
Take `C=C1C(=O)O[C@H]2[C@H]1CC/C(Cn1cc(-c3ccc(F)cc3)nn1)=C\CC[C@@]1(C)O[C@@H]21`: the growth in assay [1] was 14.9%; in assay [2], 68.4%; in assay [3], -13.6% (active); in [4], -80.8% (active); in assay [5], -92.9% (active); in assay [6], -19.7% (active). Besides, the growth in [7] is -12.9% (active); in assay [8], 27.4%; in [9], -36.6% (active); in [10], -25.4% (active).
With `CCCCCCCC(=O)SCC/C=C/[C@@H]1CC(=O)NCc2cccc(n2)CN(Cc2ccc(Cl)cc2)CC(=O)N[C@@H](C(C)C)C(=O)O1`, the growth in assay [1] is 1.04% (active); in [2], 32.5%; in assay [3], 21.6%; in assay [4], -5.27% (active); in assay [5], -6.26% (active); in [6], -15.5% (active). Also, the growth was -7.97% (active) in assay [7], -54% (active) in [8], 7.54% (active) in [9] and 3.43% (active) in assay [10].
Take `COC(=O)[C@]12CC[C@@H](C)[C@H](C)[C@@H]1C1=CC[C@@H]3[C@@]4(C)C=C(O)C(=O)C(C)=C4CC[C@@]3(C)[C@]1(C)CC2`: the growth in assay [1] was 27%; in assay [2], 1.05% (active); in assay [3], 18.9%; in assay [4], 34.3%; in assay [5], 14.6%; in [6] it was 22.4%. Besides, the growth is 33.4% in assay [7], 81.5% in assay [8], -26.2% (active) in assay [9] and -15.9% (active) in [10].
